# IL2 activator: IL-2 activation; activation, % (series mostly up to about 46 µM); IL-2 activation reporter assay, cell-based qHTS; stimulated with anti-CD3/CD4/CD28 beads; in transgenic mouse T cells; actives 0.065% (n = 360,000); in the data active = activation above about 50%; inconclusive = mostly about 30% to 49%; also: 0% is about no effect
#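 Using fluorescent plate cytometry, EGFP and DsRed are detected in transgenic mouse T cells stimulated 18 h at 37 degrees C with antibody-coated beads after 60 min compound pretreatment.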
# Nrf2 ARE act: activators of Nrf2 (ARE) signaling; AREc32 ARE-luciferase reporter (MCF7-derived line), luminescence, 24 h; Potency, µM (series often up to 46.1 µM), for the others: at the highest dose activation, most hits filed as activators; actives 0.31% (n = 410,000); AID 624171; also: potency is read from the fitted curve at half-maximal effect; % of control where 0% means no effect; nearly all actives have a fitted effect of over 65% in size
#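 Steps: seed AREc32_Fluc cells (1000/well, 5% FBS OPTI-MEM); incubate overnight at 37 deg C; add 23 nL compound; incubate 24 hr; add Steady-Glo; hold 30 min RT; read luminescence.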
# A549 tox-1: A549 cytotoxicity, counter-screen for Nrf2 inhibitors. A549 ARE-Fluc cells, CellTiter-Fluor viability, 18-24 h. AID 504648. actives 0.16% (n = 390,000). Potency, µM (titrated, usually from 46 µM), for inactives: at the highest dose activity change, negative = cytotoxicity, most hits filed as inhibitors; also: potency is read from the fitted curve at half-maximal effect; % is scaled to controls: 0 for no effect and ±100 for the full control effect
#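 A549 ARE-Fluc cells in 5% FBS OPTI-MEM, 5000 cells/well, rested 2 h then exposed to compounds in concentration-response for 18-24 h at 37 °C. Viability by CellTiter-Fluor fluorescence (Ex 405/Em 525) after 30 min; luciferase luminescence (BugLite, 15 min, RT) read afterwards.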
# Nrf2 block: blocks Nrf2 signaling; A549 ARE-Fluc reporter, luciferase luminescence, 18-24 h; Potency, µM (series often up to 46 µM), without a hit: at the highest dose activity change, negative = inhibition, usual class: inhibitors; actives 2.1% (n = 360,000); AID 504444; also: potency is read from the fitted curve at half-maximal effect; % is scaled to controls: 0 for no effect and ±100 for the full control effect; nearly all actives have a fitted effect of over 60% in size
#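 Reporter: ARE-Fluc in A549. Exposure: 18-24 h, 37 °C, 5% CO2, 5% FBS OPTI-MEM. Readouts: fluorescent cytotoxicity (CellTiter-Fluor), then luminescent Nrf2 signal after BugLite.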
# FLuc counter 3: blocks purified firefly luciferase in Nrf2 counterscreen; shares compounds with Nrf2 block; purified firefly luciferase, luminescence inhibition; Potency, µM (titrated, usually from 57.5 µM), for the others: at the top dose activity change, negative = inhibition, most hits filed as inhibitors; actives 4% (n = 1,400); AID 720522; also: potency is read from the fitted curve at half-maximal effect; % is scaled to controls: 0 for no effect and ±100 for the full control effect; nearly all actives have a fitted effect of over 65% in size
# Target sequence (P08659 whole entry, looked up): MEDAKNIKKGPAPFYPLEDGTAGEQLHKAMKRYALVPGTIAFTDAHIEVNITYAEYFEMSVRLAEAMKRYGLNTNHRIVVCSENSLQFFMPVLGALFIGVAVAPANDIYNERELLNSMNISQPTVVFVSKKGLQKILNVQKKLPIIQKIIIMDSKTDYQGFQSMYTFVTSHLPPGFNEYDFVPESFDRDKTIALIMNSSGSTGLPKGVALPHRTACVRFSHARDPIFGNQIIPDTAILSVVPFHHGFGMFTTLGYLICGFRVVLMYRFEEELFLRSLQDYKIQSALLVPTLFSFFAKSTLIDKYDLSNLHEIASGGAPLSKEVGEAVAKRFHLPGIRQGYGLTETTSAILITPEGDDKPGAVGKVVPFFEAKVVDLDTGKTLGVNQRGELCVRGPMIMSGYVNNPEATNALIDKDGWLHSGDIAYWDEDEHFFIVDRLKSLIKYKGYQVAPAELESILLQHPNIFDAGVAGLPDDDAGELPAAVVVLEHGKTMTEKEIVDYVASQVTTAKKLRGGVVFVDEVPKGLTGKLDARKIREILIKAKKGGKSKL
# A549 tox-2: toxic to A549 ARE-Fluc cells in Nrf2 counterscreen; shares compounds with Nrf2 block; A549 ARE-Fluc cells, cytotoxicity counterscreen; Potency, µM (titrated, usually from 46.1 µM), inactives show at the top dose activity change, negative = cytotoxicity, actives largely listed as inhibitors; actives 2% (n = 1,400);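 also: potency is read from the fitted curve at half-maximal effect; cells exposed to compounds for 18 to 24 hours; % is scaled to controls: 0 for no effect and ±100 for the full control effect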
# Nrf2 ARE inh: confirmation of Nrf2 inhibitors in A549 ARE reporter cells. A549 ARE-firefly luciferase reporter, luminescence. actives 74% (n = 1,400). Potency, µM (series often up to 46.1 µM), for inactives: top-dose activity change, negative = inhibition, actives largely listed as inhibitors. shares compounds with Nrf2 block; also: potency is read from the fitted curve at half-maximal effect; % is scaled to controls: 0 for no effect and ±100 for the full control effect; nearly all actives have a fitted effect of over 65% in size
# Active calls of the source: *; ? = inconclusive; / = not tested or not shown; [ ] = dose if it differs, or a comment. In the library only some 2.3% were active in any assay of this set; here they are far more common. Unless noted, calls follow the shape of the dose curve; as a rule, active = well fitted curve in the direction sought with a large enough effect; inconclusive = small, poorly fitted or top-dose-only effect, or another doubt; inactive = no such curve, though single readings can be large; an effect the other way counts as inactive or inconclusive.
SMILES,IL2 activator,Nrf2 ARE act,A549 tox-1,Nrf2 block,FLuc counter 3,A549 tox-2,Nrf2 ARE inh
Cc1cc2c(cc1S(=O)(=O)CCC(=O)N1CCN(c3ccccc3)CC1)OCC(=O)N2,/,0%,7%,-6%,/,/,/
Cc1ccc(NC(CC(=O)c2ccccc2)c2ccc(F)cc2)cc1 (stereo not given),-1,19%,5%,?,/,/,/
C[C@H]1O[C@@H](O[C@H]2[C@@H](O)C[C@H](O[C@H]3[C@@H](O)C[C@H](O[C@H]4CC[C@@]5(C)[C@H](CC[C@@H]6[C@@H]5C[C@@H](O)[C@]5(C)[C@@H](C7=CC(=O)OC7)CC[C@]65O)C4)O[C@@H]3C)O[C@@H]2C)C[C@H](O)[C@@H]1O,0,-3%,?,0.13µM*,2%,?,0.058µM*
CC(C)(C)c1cc(C(=O)Nc2cccnc2)cc(C(=O)Nc2cccnc2)c1,-5,0%,-20%,9.2µM*,-5%,-5%,?
CC1=C(C(=O)OC2CCCC2)C(c2cccc(Cl)c2Cl)CC(=O)N1 (stereo not given),/,1%,0%,?,/,/,/
Cc1nc2ccc(NC(=O)c3ccc(Cl)c(S(=O)(=O)N(C)c4ccccc4)c3)cc2s1,20,-1%,-23%,3.3µM*,-16%,-15%,?
CC(=NNC(=S)Nc1cccc(C)c1)c1ccccn1,0,7%,-25%,?,/,/,/
Cc1nn(-c2ccc(NC(=O)c3ccncc3)cc2)c(C)c1Cl,-4,0%,-7%,3.7µM*,-11%,-5%,7.3µM*
c1csc(CNc2ncnc3sccc23)c1,-2,13%,-17%,5.8µM*,1%,1%,7.3µM*
O=C(Cc1ccc(Cl)cc1)Nc1ccncc1,0,2%,-11%,5.8µM*,2%,3%,-24%
O=C(Nc1nc(-c2ccccc2)cs1)c1ccc(N2CCOCC2)c([N+](=O)[O-])c1,-1,0%,?,4.6µM*,?,?,7.3µM*
COc1ccc(C2Nc3ccccc3C(=O)N2Cc2cccnc2)cc1COc1ccc(NC(C)=O)cc1 (stereo not given),/,/,-6%,?,/,/,/
C=CCn1c(SCc2c(C)noc2C)nc2sc3c(c2c1=O)CCCC3,-2,-1%,?,9.2µM*,-1%,-14%,?
CC1=Nc2cc(C(=O)NCCc3ccc(Cl)cc3)ccc2Sc2ccc(C)cc21,/,-1%,?,5.2µM*,-9%,-26%,21µM*
CC(=O)Nc1sc2c(c1-c1nc3ccccc3s1)CCN(C(C)C)C2,0,-5%,-11%,6.5µM*,0%,-27%,6.5µM*
Cc1ccc(NC(=O)c2nc[nH]c2C(=O)N[C@@H](C)c2ccccc2)cc1,0,-2%,-5%,?,/,/,/
Cc1ccccc1NC(=O)CSc1nc2c(oc3ccccc32)c(=O)n1Cc1ccco1,/,5%,-4%,2%,/,/,/
O=C(CCCn1c(=O)c2cccn2c2ccccc21)Nc1cccc(Cl)c1,/,0%,-12%,?,/,/,/
Cc1cccc(/C=C/c2cccs2)n1,/,/,/,/,-1%,-26%,2.6µM*
Cc1cc2[nH]c3c(c[n+](C)c4ccccc34)c2cc1C,-1,-2%,?,5.8µM*,1%,7%,7.3µM*
O=C(CNC(=O)C1CCCCC1)OCC(=O)c1ccc([N+](=O)[O-])cc1,/,/,-2%,?,/,/,/
Cc1ccc(S(=O)(=O)N2CCN(c3nc(-c4ccco4)nc4ccccc34)CC2)cc1,/,/,1%,-21%,/,/,/
Cn1nnnc1Sc1ncnc2scc(-c3ccccc3S(C)(=O)=O)c12,/,/,-2%,-18%,/,/,/
Cc1nc2ccccc2n1Cc1ccc(Br)cc1,-3,2%,1%,?,-21%,3%,?
O=C(Nc1ccc(-c2csc(Nc3ccccc3)n2)cc1)c1cccc(C(F)(F)F)c1,-1,9%,-6%,9.2µM*,-15%,-25%,15µM*
SMILES,IL2 activator,Nrf2 ARE act,A549 tox-1,Nrf2 block,FLuc counter 3,A549 tox-2,Nrf2 ARE inh
CCN1/C(=C/c2ccc3cc(C)ccc3[n+]2CC)Sc2ccccc21,90*,-3%,?,0.73µM*,-2%,5.8µM*,/
Cc1ccc2oc(/N=C(\N)NC(=O)C3CC3)nc2c1,0,0%,11%,?,/,/,/
CCOc1ccc(S(=O)(=O)N(C(=O)c2ccncc2)c2ccc3oc(C)c(C(=O)OC)c3c2)cc1,/,-1%,?,0.65µM*,1%,-15%,-18%
CCOC(=O)c1[nH]c2ccc(Cl)cc2c1NC(=O)/C=C/c1ccc2c(c1)OCO2,-1,0%,-23%,5.2µM*,0%,-27%,4.1µM*
Cn1nc(C(C)(C)C)cc1C(=O)NCc1ccc2c(c1)OCO2,-3,-1%,-18%,1.8µM*,4%,-16%,3.7µM*
COC(=O)c1c(C)oc2ccc(N(C(=O)c3ccncc3)S(=O)(=O)c3ccc(OC)cc3)cc12,/,-1%,?,0.82µM*,-3%,-7%,15µM*
FCCCOc1ccc(-c2nccc(-c3ccccn3)n2)cc1,0,13%,11%,?,/,/,/
O=C(O)CCCCCn1c(O)c(C=C2N=c3ccccc3=N2)sc1=S,-2,?,-6%,?,/,/,/
CC(=O)N(C(C)=O)N1C(=O)C2C3c4ccccc4C(c4ccccc43)C2C1=O (stereo not given),-3,-1%,?,9.2µM*,-27%,?,15µM*
COc1ccc(-c2noc(CCC(=O)NCc3ccc(OC)cc3OC)n2)cc1,/,0%,4%,0%,/,/,/
CC(C)n1cc(CN2CCCC(C(=O)Nc3cccc(-c4cc5ccccc5[nH]4)c3)C2)cn1 (stereo not given),-6,-3%,-5%,-21%,/,/,/
COc1cccc(CN2CCc3nc(Nc4ccc5c(c4)OCCO5)ncc3C2)c1OC,/,5%,0%,/,/,/,/
COc1ccc(C(=O)N/N=C(\c2ccccc2)c2ccccn2)cc1,0,18%,?,8.2µM*,2%,0%,?
C[C@@H]1C=CC(=O)O[C@@H]1c1ccc(Cl)cc1,-1,0%,-1%,9.2µM*,1%,-15%,5.8µM*
CC1CCC(C(C)C)C(OC(=O)Cn2c(-c3ccccc3)[n+](C)c3ccccc32)C1 (stereo not given),-1,2%,?,3.7µM*,0%,?,2.1µM*
CCOc1ccc(N(CC(=O)N2CCN(C(=O)CN(c3ccc(OCC)cc3)S(C)(=O)=O)CC2)S(C)(=O)=O)cc1,0,1%,-2%,5%,/,/,/
CCCCN1C(C)=CC(=C2C(=O)c3ccccc3C2=O)C=C1C,1,0%,-7%,?,/,/,/
CN(C)c1ccc(/C=C/C(=O)c2ccc(O)cc2)cc1,7,17%,4%,5.2µM*,0.21µM*,1%,2.3µM*
CCN(Cc1ccccc1)c1ccc(Br)cn1,/,/,7%,23%,/,/,/
C[n+]1ccccc1/C=C/c1ccccc1Cl,1,22%,-11%,26%,/,/,/
